The target in experiment [1] is Tyrosine-protein kinase SYK (Homo sapiens) (UniProt P43405). To be noted: at 1 µM.
Experiment [2] concerns the target T1, Tyrosine-protein kinase Tec (Homo sapiens) (UniProt P42680).
T1 sequence (whole entry): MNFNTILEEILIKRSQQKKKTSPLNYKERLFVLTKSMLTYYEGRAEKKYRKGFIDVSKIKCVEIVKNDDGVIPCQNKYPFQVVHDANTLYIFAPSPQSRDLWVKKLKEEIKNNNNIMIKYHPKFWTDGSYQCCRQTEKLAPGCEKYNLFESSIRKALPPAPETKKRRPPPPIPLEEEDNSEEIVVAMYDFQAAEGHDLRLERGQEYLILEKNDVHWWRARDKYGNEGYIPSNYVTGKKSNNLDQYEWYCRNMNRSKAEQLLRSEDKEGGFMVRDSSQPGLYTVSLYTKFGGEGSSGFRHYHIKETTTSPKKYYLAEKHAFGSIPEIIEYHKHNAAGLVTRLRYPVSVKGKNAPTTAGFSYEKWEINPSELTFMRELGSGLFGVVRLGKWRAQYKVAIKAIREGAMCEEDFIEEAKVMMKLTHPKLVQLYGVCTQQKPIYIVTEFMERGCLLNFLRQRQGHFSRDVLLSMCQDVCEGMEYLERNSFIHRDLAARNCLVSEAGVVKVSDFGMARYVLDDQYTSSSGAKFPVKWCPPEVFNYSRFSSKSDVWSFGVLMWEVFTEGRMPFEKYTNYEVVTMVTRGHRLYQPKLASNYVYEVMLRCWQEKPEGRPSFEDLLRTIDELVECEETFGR
To be noted: at 0.1 µM.

Experiment [3] concerns the target T1, Tyrosine-protein kinase Tec (Homo sapiens). As to conditions: at 1 µM.
The target of experiment [4] is Angiopoietin-1 receptor (Homo sapiens) (UniProt Q02763). To be noted: at 0.1 µM.
Experiment [5] shares this target. To be noted: at 1 µM.
Experiment [6] deals with T2, Non-receptor tyrosine-protein kinase TNK1 (Homo sapiens) (UniProt Q13470).
T2 sequence (whole entry): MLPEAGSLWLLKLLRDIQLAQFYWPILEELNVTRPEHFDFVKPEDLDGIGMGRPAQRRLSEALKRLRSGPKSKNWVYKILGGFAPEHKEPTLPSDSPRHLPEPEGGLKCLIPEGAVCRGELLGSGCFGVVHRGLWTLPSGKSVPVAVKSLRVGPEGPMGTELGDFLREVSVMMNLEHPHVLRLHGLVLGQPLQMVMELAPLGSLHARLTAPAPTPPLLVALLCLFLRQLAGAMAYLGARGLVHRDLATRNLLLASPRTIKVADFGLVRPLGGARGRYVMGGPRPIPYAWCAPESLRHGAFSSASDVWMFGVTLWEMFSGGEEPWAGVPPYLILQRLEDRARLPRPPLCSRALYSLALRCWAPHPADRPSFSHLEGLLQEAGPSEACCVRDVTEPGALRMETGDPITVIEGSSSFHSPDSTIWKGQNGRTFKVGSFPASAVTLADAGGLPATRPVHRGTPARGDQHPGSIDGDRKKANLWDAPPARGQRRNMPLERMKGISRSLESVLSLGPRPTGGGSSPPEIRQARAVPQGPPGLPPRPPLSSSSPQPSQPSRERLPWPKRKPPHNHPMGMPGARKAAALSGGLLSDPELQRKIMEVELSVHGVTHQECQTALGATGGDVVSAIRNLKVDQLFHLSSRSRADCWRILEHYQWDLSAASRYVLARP
As to conditions: at 0.1 µM.

Experiment [7] concerns the target T2, Non-receptor tyrosine-protein kinase TNK1 (Homo sapiens). To be noted: at 1 µM.
Experiment [8] addresses Activated CDC42 kinase 1 (Homo sapiens) (UniProt Q07912). As to conditions: at 0.1 µM.
Experiment [9] shares this target. As to conditions: at 1 µM.
For experiment [10], the target named is High affinity nerve growth factor receptor (Homo sapiens) (UniProt P04629). To be noted: at 0.1 µM.
The target is the same in experiment [11]. As to conditions: at 1 µM.
The target in experiment [12] is BDNF/NT-3 growth factors receptor (Homo sapiens) (UniProt Q16620). As to conditions: at 0.1 µM.
Experiment [13] shares this target. To be noted: at 1 µM.
The target in experiment [14] is NT-3 growth factor receptor (Homo sapiens) (UniProt Q16288). As to conditions: at 0.1 µM.
For experiment [15] the target is unchanged. As to conditions: at 1 µM.
In experiment [16] the target is T3, Tyrosine-protein kinase TXK (Homo sapiens) (UniProt P42681).
T3 sequence (whole entry): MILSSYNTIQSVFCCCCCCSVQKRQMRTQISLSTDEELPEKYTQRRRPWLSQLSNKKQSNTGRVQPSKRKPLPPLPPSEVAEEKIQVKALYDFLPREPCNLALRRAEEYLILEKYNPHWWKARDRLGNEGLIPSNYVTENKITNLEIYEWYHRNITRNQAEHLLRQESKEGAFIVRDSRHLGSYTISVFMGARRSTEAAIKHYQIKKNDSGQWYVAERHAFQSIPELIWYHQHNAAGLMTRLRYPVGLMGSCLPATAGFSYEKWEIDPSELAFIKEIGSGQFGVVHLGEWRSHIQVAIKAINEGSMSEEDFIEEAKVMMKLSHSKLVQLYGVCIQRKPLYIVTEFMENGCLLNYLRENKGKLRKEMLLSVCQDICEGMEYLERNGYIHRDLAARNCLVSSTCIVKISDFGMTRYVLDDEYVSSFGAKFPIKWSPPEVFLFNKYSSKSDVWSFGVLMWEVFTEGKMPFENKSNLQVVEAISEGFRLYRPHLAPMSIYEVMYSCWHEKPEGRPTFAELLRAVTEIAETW
To be noted: at 0.1 µM.

The target of experiment [17] is T3, Tyrosine-protein kinase TXK (Homo sapiens). As to conditions: at 1 µM.
For experiment [18], the target named is Non-receptor tyrosine-protein kinase TYK2 (Homo sapiens) (UniProt P29597). As to conditions: at 0.1 µM.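 Note: each value is a mean of the inhibition readings.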
In experiment [19] the target is T4, Dual specificity protein kinase TTK (Homo sapiens) (UniProt P33981).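 Note: reported figures are mean TTK inhibition at 1 µM.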
T4 sequence (whole entry): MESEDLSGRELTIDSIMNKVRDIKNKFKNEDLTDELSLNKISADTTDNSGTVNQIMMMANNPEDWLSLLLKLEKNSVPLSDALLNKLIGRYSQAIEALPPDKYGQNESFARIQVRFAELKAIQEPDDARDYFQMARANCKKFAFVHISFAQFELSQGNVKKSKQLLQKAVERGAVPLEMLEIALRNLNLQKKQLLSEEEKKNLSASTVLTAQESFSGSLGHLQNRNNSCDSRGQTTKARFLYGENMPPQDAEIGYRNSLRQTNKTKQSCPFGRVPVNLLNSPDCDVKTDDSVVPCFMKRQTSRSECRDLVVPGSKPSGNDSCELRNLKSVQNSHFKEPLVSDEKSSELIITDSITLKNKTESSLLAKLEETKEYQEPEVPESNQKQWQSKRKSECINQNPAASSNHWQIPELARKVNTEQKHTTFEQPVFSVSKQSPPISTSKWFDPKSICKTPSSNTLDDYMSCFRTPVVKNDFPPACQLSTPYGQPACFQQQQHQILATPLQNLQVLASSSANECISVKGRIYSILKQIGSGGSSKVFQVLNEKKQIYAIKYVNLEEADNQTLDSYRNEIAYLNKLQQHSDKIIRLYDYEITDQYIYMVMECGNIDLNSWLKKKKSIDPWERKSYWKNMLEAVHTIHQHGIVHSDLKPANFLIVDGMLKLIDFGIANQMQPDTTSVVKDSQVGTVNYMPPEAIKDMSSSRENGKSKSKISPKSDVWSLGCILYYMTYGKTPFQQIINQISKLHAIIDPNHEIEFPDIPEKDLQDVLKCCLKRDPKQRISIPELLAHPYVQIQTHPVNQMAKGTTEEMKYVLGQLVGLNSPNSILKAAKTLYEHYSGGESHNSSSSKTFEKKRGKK
To be noted: at 1 µM.

Experiment [20] concerns the target T5, Aurora kinase A (Homo sapiens) (UniProt O14965).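 Note: each reported value is a mean percent inhibition of Aurora-A.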
T5 sequence (whole entry): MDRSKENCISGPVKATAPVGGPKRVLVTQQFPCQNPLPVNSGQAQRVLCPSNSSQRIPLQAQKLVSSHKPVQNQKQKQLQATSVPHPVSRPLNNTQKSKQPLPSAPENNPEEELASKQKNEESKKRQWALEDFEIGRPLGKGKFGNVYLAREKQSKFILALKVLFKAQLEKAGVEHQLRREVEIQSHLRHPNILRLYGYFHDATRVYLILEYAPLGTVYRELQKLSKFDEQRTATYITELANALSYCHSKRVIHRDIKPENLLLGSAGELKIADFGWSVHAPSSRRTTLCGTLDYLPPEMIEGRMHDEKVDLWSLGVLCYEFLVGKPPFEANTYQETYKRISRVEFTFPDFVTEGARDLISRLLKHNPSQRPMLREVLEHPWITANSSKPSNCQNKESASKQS
As to conditions: at 0.1 µM.

Among the data in ChEMBL document CHEMBL1961873, “Compounds: GSK PKIS; Assays: Nanosyn kinase panel” (2012) are inhibition values, retold here.

Structures are written as SMILES.

Chain of Activated CDC42 kinase 1 (Homo sapiens) (Q07912 whole entry, looked up): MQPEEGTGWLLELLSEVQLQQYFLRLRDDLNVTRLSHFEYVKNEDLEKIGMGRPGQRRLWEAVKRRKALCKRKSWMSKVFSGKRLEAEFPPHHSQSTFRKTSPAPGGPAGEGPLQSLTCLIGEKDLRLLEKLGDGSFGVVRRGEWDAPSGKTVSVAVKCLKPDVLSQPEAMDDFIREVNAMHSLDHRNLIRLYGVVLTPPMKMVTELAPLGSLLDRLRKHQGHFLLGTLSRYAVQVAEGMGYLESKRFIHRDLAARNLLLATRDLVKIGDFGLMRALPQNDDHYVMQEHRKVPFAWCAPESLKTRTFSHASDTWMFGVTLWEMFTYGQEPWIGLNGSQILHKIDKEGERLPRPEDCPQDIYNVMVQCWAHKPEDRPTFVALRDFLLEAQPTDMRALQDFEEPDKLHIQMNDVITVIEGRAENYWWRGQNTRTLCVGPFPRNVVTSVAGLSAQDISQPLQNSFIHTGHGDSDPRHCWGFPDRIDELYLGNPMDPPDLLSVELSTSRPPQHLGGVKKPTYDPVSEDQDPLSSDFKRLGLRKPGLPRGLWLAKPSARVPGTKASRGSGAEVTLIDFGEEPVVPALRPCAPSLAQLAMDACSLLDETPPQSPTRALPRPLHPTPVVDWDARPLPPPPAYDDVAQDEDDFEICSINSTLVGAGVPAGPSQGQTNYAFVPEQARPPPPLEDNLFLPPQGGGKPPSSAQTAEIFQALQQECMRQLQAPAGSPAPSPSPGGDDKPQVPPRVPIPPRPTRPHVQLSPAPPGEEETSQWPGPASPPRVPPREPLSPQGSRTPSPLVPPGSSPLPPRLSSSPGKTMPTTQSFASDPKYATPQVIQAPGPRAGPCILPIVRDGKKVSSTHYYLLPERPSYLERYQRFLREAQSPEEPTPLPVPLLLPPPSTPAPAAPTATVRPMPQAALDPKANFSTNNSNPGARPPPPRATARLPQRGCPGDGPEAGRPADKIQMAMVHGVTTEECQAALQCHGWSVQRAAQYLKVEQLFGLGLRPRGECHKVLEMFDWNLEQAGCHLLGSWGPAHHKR
Chain of Non-receptor tyrosine-protein kinase TYK2 (Homo sapiens) (P29597 whole entry): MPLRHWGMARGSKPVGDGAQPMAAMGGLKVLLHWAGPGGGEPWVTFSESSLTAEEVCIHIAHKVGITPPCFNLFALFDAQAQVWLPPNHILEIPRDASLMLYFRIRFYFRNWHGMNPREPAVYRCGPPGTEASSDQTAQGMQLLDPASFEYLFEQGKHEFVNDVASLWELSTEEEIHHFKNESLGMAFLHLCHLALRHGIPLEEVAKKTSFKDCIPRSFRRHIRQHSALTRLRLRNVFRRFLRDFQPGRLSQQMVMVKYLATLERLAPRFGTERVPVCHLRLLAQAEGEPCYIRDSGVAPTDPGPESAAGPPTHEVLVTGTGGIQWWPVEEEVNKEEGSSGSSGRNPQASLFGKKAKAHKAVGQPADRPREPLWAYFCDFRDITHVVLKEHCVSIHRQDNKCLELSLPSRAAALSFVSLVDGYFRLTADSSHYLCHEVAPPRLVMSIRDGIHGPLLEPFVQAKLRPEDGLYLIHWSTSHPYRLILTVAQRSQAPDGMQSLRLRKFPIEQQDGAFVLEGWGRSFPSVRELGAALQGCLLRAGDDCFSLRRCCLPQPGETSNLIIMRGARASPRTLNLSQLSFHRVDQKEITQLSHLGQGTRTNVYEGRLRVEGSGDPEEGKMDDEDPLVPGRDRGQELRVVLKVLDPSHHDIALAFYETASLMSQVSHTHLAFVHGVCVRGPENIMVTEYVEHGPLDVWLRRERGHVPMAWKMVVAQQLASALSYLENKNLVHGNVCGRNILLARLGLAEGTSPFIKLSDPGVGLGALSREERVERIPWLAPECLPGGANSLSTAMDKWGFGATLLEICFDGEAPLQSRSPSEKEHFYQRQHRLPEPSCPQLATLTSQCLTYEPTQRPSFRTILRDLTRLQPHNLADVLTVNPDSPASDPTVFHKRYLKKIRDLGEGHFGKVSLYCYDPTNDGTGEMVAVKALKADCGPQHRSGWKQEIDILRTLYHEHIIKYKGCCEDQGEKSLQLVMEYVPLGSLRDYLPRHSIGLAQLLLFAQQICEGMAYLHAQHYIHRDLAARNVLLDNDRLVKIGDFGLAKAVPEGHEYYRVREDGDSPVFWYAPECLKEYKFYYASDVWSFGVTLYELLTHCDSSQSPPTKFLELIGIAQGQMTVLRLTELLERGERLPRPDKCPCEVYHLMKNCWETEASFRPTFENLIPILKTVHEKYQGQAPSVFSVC
Chain of BDNF/NT-3 growth factors receptor (Homo sapiens) (Q16620 32-822 limits assumed): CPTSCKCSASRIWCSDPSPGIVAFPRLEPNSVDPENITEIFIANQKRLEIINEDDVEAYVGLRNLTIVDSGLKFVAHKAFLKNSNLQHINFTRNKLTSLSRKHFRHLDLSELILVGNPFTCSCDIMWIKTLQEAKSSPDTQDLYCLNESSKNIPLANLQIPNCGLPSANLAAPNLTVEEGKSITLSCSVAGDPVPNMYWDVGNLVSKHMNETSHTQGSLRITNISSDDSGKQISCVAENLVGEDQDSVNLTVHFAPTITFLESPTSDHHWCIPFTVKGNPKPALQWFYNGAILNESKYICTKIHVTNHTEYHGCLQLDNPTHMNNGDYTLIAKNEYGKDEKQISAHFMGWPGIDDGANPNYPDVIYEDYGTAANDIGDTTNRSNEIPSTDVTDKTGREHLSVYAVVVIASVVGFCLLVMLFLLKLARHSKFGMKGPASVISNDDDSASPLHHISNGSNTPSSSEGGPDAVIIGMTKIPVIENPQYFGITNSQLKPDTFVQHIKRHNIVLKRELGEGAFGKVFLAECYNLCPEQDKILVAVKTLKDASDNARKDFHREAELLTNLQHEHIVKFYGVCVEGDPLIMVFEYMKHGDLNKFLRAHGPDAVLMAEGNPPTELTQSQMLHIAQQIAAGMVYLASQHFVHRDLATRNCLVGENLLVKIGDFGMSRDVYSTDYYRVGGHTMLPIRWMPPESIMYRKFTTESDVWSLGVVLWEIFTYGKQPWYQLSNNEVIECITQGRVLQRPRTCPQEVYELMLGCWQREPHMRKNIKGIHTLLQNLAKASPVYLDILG
Chain of NT-3 growth factor receptor (Homo sapiens) (Q16288 32-839 limits assumed): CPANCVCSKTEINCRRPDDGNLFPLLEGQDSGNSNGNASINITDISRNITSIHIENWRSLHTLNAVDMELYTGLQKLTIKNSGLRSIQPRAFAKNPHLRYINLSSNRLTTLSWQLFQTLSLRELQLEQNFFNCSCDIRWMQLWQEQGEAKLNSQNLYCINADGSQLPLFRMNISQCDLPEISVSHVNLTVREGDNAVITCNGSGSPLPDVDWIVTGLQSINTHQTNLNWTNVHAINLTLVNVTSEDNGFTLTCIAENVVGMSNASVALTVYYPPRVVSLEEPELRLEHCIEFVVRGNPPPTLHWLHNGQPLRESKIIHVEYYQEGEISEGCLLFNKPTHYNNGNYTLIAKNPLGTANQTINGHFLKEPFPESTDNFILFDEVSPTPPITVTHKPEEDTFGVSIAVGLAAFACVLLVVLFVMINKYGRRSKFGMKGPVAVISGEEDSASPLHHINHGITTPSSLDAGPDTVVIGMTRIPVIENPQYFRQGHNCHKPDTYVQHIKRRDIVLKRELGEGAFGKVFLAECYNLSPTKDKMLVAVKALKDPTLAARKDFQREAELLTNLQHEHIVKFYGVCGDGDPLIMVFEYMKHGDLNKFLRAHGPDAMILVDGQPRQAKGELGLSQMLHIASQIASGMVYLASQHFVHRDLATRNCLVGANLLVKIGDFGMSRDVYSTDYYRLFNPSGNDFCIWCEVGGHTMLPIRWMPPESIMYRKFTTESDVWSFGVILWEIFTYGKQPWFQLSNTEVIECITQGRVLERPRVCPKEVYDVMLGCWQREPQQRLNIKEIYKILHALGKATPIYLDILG
Chain of Angiopoietin-1 receptor (Homo sapiens) (Q02763 whole entry): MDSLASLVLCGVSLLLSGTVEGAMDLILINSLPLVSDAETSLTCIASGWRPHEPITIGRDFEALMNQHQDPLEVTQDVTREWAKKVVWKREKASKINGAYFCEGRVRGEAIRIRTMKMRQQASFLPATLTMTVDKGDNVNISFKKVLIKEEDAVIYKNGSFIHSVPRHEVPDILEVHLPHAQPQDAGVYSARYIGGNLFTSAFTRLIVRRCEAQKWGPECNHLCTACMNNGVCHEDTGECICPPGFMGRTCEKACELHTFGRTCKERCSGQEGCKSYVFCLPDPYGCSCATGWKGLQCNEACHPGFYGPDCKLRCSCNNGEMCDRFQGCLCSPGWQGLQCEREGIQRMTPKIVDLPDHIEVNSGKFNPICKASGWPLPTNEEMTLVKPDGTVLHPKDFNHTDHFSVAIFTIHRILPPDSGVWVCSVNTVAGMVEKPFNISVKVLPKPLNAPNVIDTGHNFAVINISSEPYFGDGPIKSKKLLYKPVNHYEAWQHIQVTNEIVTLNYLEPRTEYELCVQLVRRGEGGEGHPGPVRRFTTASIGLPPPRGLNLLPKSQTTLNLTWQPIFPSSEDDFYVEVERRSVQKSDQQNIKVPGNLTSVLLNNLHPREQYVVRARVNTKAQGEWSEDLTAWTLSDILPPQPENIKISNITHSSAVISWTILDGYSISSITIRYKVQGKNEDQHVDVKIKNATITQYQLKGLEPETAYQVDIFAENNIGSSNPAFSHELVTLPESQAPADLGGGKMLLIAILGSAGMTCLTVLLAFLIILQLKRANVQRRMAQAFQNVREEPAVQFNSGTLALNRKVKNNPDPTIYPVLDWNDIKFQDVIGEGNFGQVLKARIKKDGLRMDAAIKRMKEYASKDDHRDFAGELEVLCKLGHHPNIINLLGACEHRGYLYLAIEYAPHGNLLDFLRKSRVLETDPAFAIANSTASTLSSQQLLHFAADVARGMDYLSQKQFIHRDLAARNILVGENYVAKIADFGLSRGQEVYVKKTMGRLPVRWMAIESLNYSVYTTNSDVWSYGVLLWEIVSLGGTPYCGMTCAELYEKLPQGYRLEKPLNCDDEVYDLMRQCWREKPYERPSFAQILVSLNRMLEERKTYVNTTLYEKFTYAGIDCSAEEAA

For `CN1CCN(CCCNc2nc3ccc(Oc4ccc(NC(=O)Nc5cc(C(F)(F)F)ccc5F)cc4)cc3[nH]2)CC1`, the inhibition in experiment [1] is 0.86%; in experiment [2] it was 0.68%; in experiment [3], 5.07%; in experiment [4], 9.94%; in experiment [5], 53.8%; in experiment [6], -0.25%. Further, the inhibition in experiment [7] was found to be 4.81%; in experiment [8], 2.56%; in experiment [9], 5.75%; in experiment [10], 2.88%; in experiment [11] it was 34%; in experiment [12], 1.65%. In addition, the inhibition in [13] is 10.6%; in experiment [14] it was 4.05%; in [15], 17.4%; in experiment [16], 1%; in experiment [17], 5.01%; in experiment [18], -2.82%. Also, the inhibition was 20.8% in experiment [19] and -1.66% in [20].
`O=C(Nc1n[nH]c2cc(-c3ccccc3)ccc12)C1CC1`: the inhibition is 1.22% in experiment [1]; 7.27% in experiment [2]; 16.4% in [3]; 1.86% in experiment [4]; 3.48% in experiment [5]; 3.15% in experiment [6]. Also, the inhibition in [7] worked out at 7.79%; in [8] it was 0.74%; in [9], 3.97%; in [10] it was 2.59%; in experiment [11] it was 4.46%; in experiment [12], 1.46%. Further, the inhibition is 6.76% in experiment [13]; 0.77% in experiment [14]; 7.68% in [15]; 8.18% in experiment [16]; 17.7% in experiment [17]; -4.71% in experiment [18]. Further, the inhibition in [19] was found to be 6.67%; in experiment [20] it was 1.71%.
Consider `COc1ccc2ncn(-c3cc(O[C@H](C)c4ccccc4Cl)c(C(N)=O)s3)c2c1`, for which the inhibition in experiment [1] was -3.45%; in experiment [2] it was -2.01%; in [3], 0.84%; in experiment [4], 1.72%; in [5], 7.48%; in [6], 3.02%. Also, the inhibition was found to be 24.1% in [7]; 0.31% in experiment [8]; 1.16% in experiment [9]; 8.17% in [10]; 4.03% in experiment [11]; 3.84% in experiment [12]. Moreover, the inhibition in experiment [13] was 9.91%; in experiment [14], 4.36%; in experiment [15], 11%; in experiment [16], -5.63%; in experiment [17] it was -1.33%; in [18], -5.25%. Moreover, the inhibition in [19] is 9.02%; in [20], -1.27%.
